According to the supplement of paper PMC8728848:
This excerpt belongs to a sample that is enriched for the strongest signals.

How the values were obtained:
Assay in all cases: glycan array binding signal (z-score within array); higher = stronger binding
Details in all cases: glycan notation: IUPAC condensed, linker removed
[1] = molecular target: Fuc(a1-2)Gal(b1-3)GlcNAc(b1-2)Man(a1-3)[Fuc(a1-2)Gal(b1-3)GlcNAc(b1-2)Man(a1-6)]Man(b1-4)GlcNAc(b1-4)GlcNAc
Summary of the method: (§1)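 The binding signal is a Z-score computed within each array and averaged over linkers. Arrays of the same protein sequence at different concentrations or buffers were also averaged together. Data originate from 3228 arrays in the Consortium for Functional Glycomics database, kept only where the protein sequence was available.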

[2] = molecular target: Fuc(a1-2)Gal(b1-3)[Fuc(a1-4)]GlcNAc(b1-2)Man(a1-3)[Fuc(a1-2)Gal(b1-3)[Fuc(a1-4)]GlcNAc(b1-2)Man(a1-6)]Man(b1-4)GlcNAc(b1-4)GlcNAc
Summary of the method: as §1

[3] = molecular target: Fuc(a1-2)[Gal(a1-3)]Gal(b1-4)Glc
Summary of the method: as §1

[4] = molecular target: Fuc(a1-2)[Gal(a1-4)]Gal(b1-4)GlcNAc
Summary of the method: as §1

[5] = molecular target: Fuc(a1-2)[GalNAc(a1-4)]Gal(b1-4)GlcNAc
Summary of the method: as §1

[6] = molecular target: Fuc(a1-3)[Gal(b1-4)]GlcNAc(b1-4)Gal(b1-4)[Fuc(a1-3)]GlcNAc
Summary of the method: as §1

[7] = molecular target: Gal(a1-3)[Gal(a1-4)]Gal(b1-4)GlcNAc
Summary of the method: as §1

[8] = molecular target: Gal(b1-2)Gal
Summary of the method: as §1

[9] = molecular target: Gal(b1-4)GlcNAc(b1-2)Man(a1-3)[Gal(b1-4)GlcNAc(b1-2)Man(a1-6)]Man(b1-4)GlcNAc(b1-4)GlcNAc
Summary of the method: as §1

[10] = molecular target: Gal(b1-4)GlcNAc(b1-3)Gal(b1-4)GlcNAc(b1-3)Gal(b1-4)GlcNAc
Summary of the method: as §1

[11] = molecular target: Gal(b1-4)GlcNAc(b1-3)[GlcNAc(b1-6)]Gal(b1-4)GlcNAc
Summary of the method: as §1

[12] = molecular target: Gal3S(b1-3)[Fuc(a1-4)]GlcNAc
Summary of the method: as §1

[13] = molecular target: Gal3S6S(b1-4)GlcNAc6S
Summary of the method: as §1

[14] = molecular target: GalNAc(a1-3)GalNAc
Summary of the method: as §1

[15] = molecular target: GalNAc(b1-3)GalNAc
Summary of the method: as §1

[16] = molecular target: Glc(a1-6)Glc(a1-6)Glc
Summary of the method: as §1

[17] = molecular target: Glc(b1-6)Glc
Summary of the method: as §1

[18] = molecular target: GlcA(b1-6)Gal
Summary of the method: as §1

[19] = molecular target: GlcNAc(a1-4)Gal(b1-4)GlcNAc(b1-3)Gal(b1-4)GlcNAc(b1-3)Gal(b1-4)GlcNAc
Summary of the method: as §1

[20] = molecular target: GlcNAc(a1-4)Gal(b1-4)GlcNAc(b1-3)Gal(b1-4)[Fuc(a1-3)]GlcNAc(b1-3)Gal(b1-4)[Fuc(a1-3)]GlcNAc
Summary of the method: as §1

[21] = molecular target: GlcNAc(a1-6)Gal(b1-4)GlcNAc
Summary of the method: as §1

[22] = molecular target: GlcNAc(b1-4)[GlcNAc(b1-6)]GalNAc
Summary of the method: as §1

[23] = molecular target: Man(a1-6)Man
Summary of the method: as §1

[24] = molecular target: Neu5Ac(a2-3)Gal(b1-3)GlcNAc(b1-3)Gal(b1-3)GlcNAc
Summary of the method: as §1

[25] = molecular target: Neu5Ac(a2-3)Gal(b1-3)GlcNAc6S
Summary of the method: as §1

[26] = molecular target: Neu5Ac(a2-3)Gal(b1-4)[Fuc(a1-3)]GlcNAc(b1-3)Gal(b1-4)GlcNAc
Summary of the method: as §1

[27] = molecular target: Neu5Ac(a2-3)Gal(b1-4)[Fuc(a1-3)]GlcNAc(b1-6)[Gal(b1-3)]GalNAc
Summary of the method: as §1

[28] = molecular target: Neu5Ac(a2-3)Gal6S(b1-4)[Fuc(a1-3)]GlcNAc
Summary of the method: as §1

[29] = molecular target: Neu5Ac(a2-3)GalNAc
Summary of the method: as §1

[30] = molecular target: Neu5Ac(a2-6)Gal(b1-4)GlcNAc(b1-3)Gal(b1-4)GlcNAc(b1-3)Gal(b1-4)GlcNAc
Summary of the method: as §1

[31] = molecular target: Neu5Ac(a2-8)Neu5Ac
Summary of the method: as §1

[32] = molecular target: Neu5Ac(b2-6)GalNAc
Summary of the method: as §1

B1: MRCL (Homo sapiens), NP_872425.1 (protein)
chain: ATKVHFPFHTCDLRIDGDCFMVSSEADTYYRARMKCQRKGGVLAQIKSQKVQDILAFYLGRLETTNEVTDSDFETRNFWIGLTYKTAKDSFRWATGEHQAFTSFAFGQPDNHGLVWLSAAMGFGNCVELQASAAFNWNNQRCKTRNRYICQFAQEHISRWGPGS
glycan array binding signal (z-score) [1]: 3.42
glycan array binding signal (z-score) [2]: 0.034
glycan array binding signal (z-score) [3]: 2.33
glycan array binding signal (z-score) [4]: -0.456
glycan array binding signal (z-score) [5]: 3.1
glycan array binding signal (z-score) [6]: -0.365
glycan array binding signal (z-score) [7]: 0.889
glycan array binding signal (z-score) [8]: -0.726
glycan array binding signal (z-score) [9]: -0.358
glycan array binding signal (z-score) [10]: 4.88
glycan array binding signal (z-score) [11]: 4.12
glycan array binding signal (z-score) [12]: -0.239
glycan array binding signal (z-score) [13]: 0.67
glycan array binding signal (z-score) [14]: -0.581
glycan array binding signal (z-score) [15]: -0.074
glycan array binding signal (z-score) [16]: -0.679
glycan array binding signal (z-score) [17]: -0.712
glycan array binding signal (z-score) [18]: 0.237
glycan array binding signal (z-score) [19]: 1.88
glycan array binding signal (z-score) [20]: 1.11
glycan array binding signal (z-score) [21]: 5.62
glycan array binding signal (z-score) [22]: -0.523
glycan array binding signal (z-score) [23]: 0.948
glycan array binding signal (z-score) [24]: -0.295
glycan array binding signal (z-score) [25]: -0.562
glycan array binding signal (z-score) [26]: -0.637
glycan array binding signal (z-score) [27]: -0.645
glycan array binding signal (z-score) [28]: -0.64
glycan array binding signal (z-score) [29]: -0.424
glycan array binding signal (z-score) [30]: -0.367
glycan array binding signal (z-score) [31]: -0.294
glycan array binding signal (z-score) [32]: 5.61
